Data from PubChem BioAssay AID1159580 (chemical genetic matrix, 2015).
About 2,000 (36%) of roughly 5,500 compounds were called active. Another 18% or so got no clear call; they are omitted. No stated cut-off is given here; in the data, active means normalized growth mostly below about 0.91 (no sharp cut-off); inconclusive means no clear call, values can overlap the other calls; inactive means mostly above about 0.92. This is one part of the list.

Test: chemical genetic growth profiling, strain panel (AID 1159580);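 further: tested at 20 µM; growth read once vehicle control cultures reached saturation at 30 °C; 1 = growth at the plate median or of vehicle wells; lower values mean less growth of the strain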
Conditions: S. cerevisiae deletion strains, growth OD

Measured: normalized growth

COc1cc2c(cc1OC)-c1c(oc3cc(O)cc(O)c3c1=O)CO2
inactive: locus YAL021C, strain ccr4, hits give low values 1.02 | locus YAL026C, strain drs2, hits give low values 1.01 | locus YAL030W, strain snc1, hits give low values 1.01 | locus YBL061C, strain skt5, hits give low values 1.01 | locus YBR009C, strain hhf1, hits give low values 1.02 | locus YBR023C, strain chs3, hits give low values 1.02 | locus YBR171W, strain sec66, hits give low values 1.03 | locus YBR231C, strain swc5, hits give low values 1.02 | locus YBR279W, strain paf1, hits give low values 1.02 | locus YCL011C, strain gbp2, hits give low values 1.01 | locus YCL016C, strain dcc1, hits give low values 1.02 | locus YCL061C, strain MRC1, hits give low values 1.01 | locus YCL069W, strain vba3, hits give low values 1.01 | locus YCR088W, strain abp1, hits give low values 1.02 | locus YDL005C, strain med2, hits give low values 1.04 | locus YDL040C, strain nat1, hits give low values 1.01 | locus YDR001C, strain nth1, hits give low values 1.01 | locus YDR069C, strain doa4, hits give low values 1.02 | locus YDR137W, strain rgp1, hits give low values 1 | locus YDR159W, strain sac3, hits give low values 1.04 | locus YDR195W, strain ref2 1.04 | locus YDR297W, strain sur2, hits give low values 1.02 | locus YDR334W, strain swr1, hits give low values 1.01 | locus YDR335W, strain msn5, hits give low values 1.03 | locus YDR392W, strain spt3, hits give low values 1.01 | locus YEL003W, strain gim4, hits give low values 1.02 | locus YEL037C, strain rad23, hits give low values 1.01 | locus YEL061C, strain CIN8 (second series), hits give low values 1.01 | locus YER015W, strain faa2, hits give low values 1.02 | locus YER016W, strain bim1, hits give low values 1.01 | locus YER111C, strain swi4, hits give low values 1.03 | locus YER155C, strain BEM2 (second series), hits give low values 1.03 | locus YFR010W, strain ubp6, hits give low values 1.02 | locus YGL167C, strain pmr1, hits give low values 1.02 | locus YGL173C, strain kem1, hits give low values 1.03 | locus YGL227W, strain vid30, hits give low values 1.03 | locus YGL240W, strain doc1, hits give low values 1.02 | locus YGL253W, strain hxk2, hits give low values 1.02 | locus YHR013C, strain ard1, hits give low values 1.01 | locus YHR027C, strain rpn1, hits give low values 1.03 | locus YHR030C, strain SLT2, hits give low values 1.05 | locus YHR079C, strain IRE1, hits give low values 1.04 | locus YHR142W, strain chs7, hits give low values 1.01 | locus YJL092W, strain hpr5, hits give low values 1.02 | locus YJL095W, strain BCK1 (second series), hits give low values 1.01 | locus YJL095W, strain BCK1, hits give low values 1.05 | locus YJL115W, strain asf1, hits give low values 1.01 | locus YJL129C, strain trk1, hits give low values 1.03 | locus YJL154C, strain vps35, hits give low values 1.02 | locus YJL164C, strain tpk1, hits give low values 0.995 | locus YJL166W, strain qcr8, hits give low values 1.01 | locus YJL187C, strain SWE1, hits give low values 1.02 | locus YJR066W, strain TOR1, hits give low values 0.999 | locus YKL160W, strain elf1, hits give low values 1.02 | locus YKR026C, strain gcn3, hits give low values 1.02 | locus YKR091W, strain srl3, hits give low values 1.02 | locus YLL001W, strain dnm1, hits give low values 1.02 | locus YLL026W, hits give low values 1.01 | locus YLL041C, strain sdh2, hits give low values 0.973 | locus YLR027C, strain aat2, hits give low values 1.01 | locus YLR113W, strain HOG1, hits give low values 1.08 | locus YLR221C, strain rsa3, hits give low values 1.02 | locus YLR258W, strain gsy2, hits give low values 1.02 | locus YLR262C, strain YPT6 (second series), hits give low values 1.01 | locus YLR320W, strain mms22, hits give low values 1.03 | locus YLR342W, strain FKS1, hits give low values 1.02 | locus YLR357W, strain rsc2, hits give low values 1.01 | locus YLR370C, strain arc18, hits give low values 1.02 | locus YLR384C, strain iki3, hits give low values 1.03 | locus YML120C, strain ndi1, hits give low values 1.01 | locus YMR058W, strain fet3, hits give low values 1.02 | locus YMR125W, strain sto1, hits give low values 1.02 | locus YMR129W, hits give low values 1.02 | locus YMR205C, strain PFK2, hits give low values 1.02 | locus YMR231W, strain pep5, hits give low values 1.02 | locus YNL071W, strain lat1, hits give low values 1.01 | locus YNL183C, strain NPR1, hits give low values 0.988 | locus YNL209W, strain ssb2, hits give low values 1.02 | locus YNL248C, strain rpa49, hits give low values 1.02 | locus YNL322C, strain KRE1 (second series), hits give low values 1.02 | locus YNR049C, strain mso1, hits give low values 1.02 | locus YOR001W, strain rrp6, hits give low values 1.04 | locus YOR070C, strain gyp1, hits give low values 1.02 | locus YOR080W, strain dia2, hits give low values 1.02 | locus YOR083W, strain WHI5, hits give low values 1 | locus YOR106W, strain vam3, hits give low values 1.05 | locus YOR231W, strain MKK1, hits give low values 1.05 | locus YOR265W, strain rbl2, hits give low values 1.01 | locus YOR270C, strain vph1, hits give low values 1.02 | locus YOR290C, strain snf2, hits give low values 1.02 | locus YPL051W, strain arl3, hits give low values 1 | locus YPL078C, strain atp4, hits give low values 1.02 | locus YPL106C, strain sse1, hits give low values 1.02 | locus YPL240C, strain hsp82, hits give low values 1.02 | locus YPL256C, strain CLN2, hits give low values 1.05
